Screens as filed in PubChem BioAssay.
Sampled rows, rich in hits. Any-hit rate of the full collection: about 7.5%.
Rab9 promoter act = Rab9 promoter activation | Huh7 Rab9 promoter-luciferase reporter, luminescence, 24 h | Potency, µM (top dose mostly 9.22 µM), for inactives: at the top dose activation, negative = inhibition, hits mostly activators | 320,000 tested, 2.8% active; further: % of control where 0% means no effect; nearly all actives have a fitted effect of over 60% in size
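Cells were plated at 1500 per well in reduced-serum medium with 10% FBS and left 2 h. Compound in DMSO was then added for 24 h at 37 °C. Reporter signal was read by luminescence after 10 min with luciferase detection reagent.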
FLuc modulator = firefly luciferase modulation, counter-screen for miR-21 project; P08659; purified FLuc, Km substrates, luminescence inhibition; Potency, µM (highest dose often 57.5 µM), without a hit: top-dose activity change, negative = inhibition, most hits filed as inhibitors; 360,000 tested, 6.9% active; AID 588342;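 further: plate controls were vehicle for no effect and reference inhibitor for full effect; nearly all actives have a fitted effect of over 55% in size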
Target sequence (P08659 whole entry, looked up): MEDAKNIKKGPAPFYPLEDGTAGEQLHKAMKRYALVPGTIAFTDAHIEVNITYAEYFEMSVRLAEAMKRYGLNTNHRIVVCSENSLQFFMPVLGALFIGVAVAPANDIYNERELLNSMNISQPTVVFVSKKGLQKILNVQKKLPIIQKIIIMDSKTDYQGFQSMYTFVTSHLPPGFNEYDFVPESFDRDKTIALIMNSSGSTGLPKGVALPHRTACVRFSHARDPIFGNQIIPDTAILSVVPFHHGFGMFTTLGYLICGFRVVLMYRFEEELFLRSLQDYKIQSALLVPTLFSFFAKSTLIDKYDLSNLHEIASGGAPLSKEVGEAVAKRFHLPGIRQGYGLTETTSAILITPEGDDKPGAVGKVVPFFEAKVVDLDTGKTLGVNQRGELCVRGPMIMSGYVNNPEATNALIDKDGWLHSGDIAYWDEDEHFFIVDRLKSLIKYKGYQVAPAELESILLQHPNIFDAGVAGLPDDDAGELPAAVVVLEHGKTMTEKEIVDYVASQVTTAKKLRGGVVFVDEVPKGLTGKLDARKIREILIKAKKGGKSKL
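Biochemical qHTS of compounds, final roughly 60 µM downward over six points, against 10 nM purified firefly luciferase using Km concentrations of substrates (10 uM D-luciferin, 10 uM ATP) in Tris acetate pH 7.5 buffer; luminescence output.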
ELG1 genotox = genotoxicity induction in ELG1-luciferase HEK293T cells | HEK293T ELG1-luciferase reporter, luminescence, 16 h | Potency, µM (series often up to 46 µM), inactives show at the top dose activity change, positive = activation, most hits filed as activators | 330,000 tested, 1.3% active; further: % of control where 0% means no effect; nearly all actives have a fitted effect of over 60% in size
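HEK293T cells expressing luciferase-tagged ELG1 were exposed to compound or DMSO vehicle for 16 hr at 37 °C and 5% CO2. Luciferase activity was then measured with ONE-Glo after 30 min at room temperature.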
NPC1 promoter act = activates the NPC1 promoter | Huh7 NPC1 promoter luciferase reporter, 24 h | Potency, µM (highest dose often 9.22 µM), for inactives: at the highest dose activation, hits mostly activators | 320,000 tested, 2.4% active; further: % of control where 0% means no effect; nearly all actives have a fitted effect of over 60% in size
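Luminescence read-out of NPC1 promoter-driven luciferase in stably transfected Huh7 cells; compounds delivered in DMSO and left 24 h at 37C, 5% CO2, qHTS titration format.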
Luc counter = counter-screen: inhibitors of Kinase-Glo firefly luciferase; Q27757; Kinase-Glo luciferase, ATP luminescence, 8 min; Potency, µM (top dose mostly 38.3 µM), for inactives: at the highest dose activity change, negative = inhibition, usual class: inhibitors; 200,000 tested, 0.28% active; AID 1379; further: on the % scale 0 is the no-effect control and ±100 the full control effect; nearly all actives have a fitted effect of over 60% in size
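Luminescence was the read-out, taken after 8-minute incubation at ambient temperature. Luciferase turned over luciferin with 10 uM ATP in imidazole pH 7.2 buffer containing KCl, MgCl2, Tween 20 and BSA.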
SMN2 splice up = enhancers of SMN2 splice variant expression. Potency, µM (top dose mostly 46.1 µM), without a hit: at the highest dose activity change, positive = activation, hits mostly activators. AID 1458. 210,000 tested, 2.8% active. HEK293 SMN2-luciferase splicing reporter, luminescence, 30-36 h; further: % of control where 0% means no effect; nearly all actives have a fitted effect of over 55% in size
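qHTS luciferase splicing reporter: luminescence rises when SMN2 exon 7 is included in transfected HEK293 cells. Compound exposure lasted 30-36 h at 37C, with 4.5 mM final sodium butyrate as control, followed by a ONE-Glo read.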
An asterisk follows results filed as active; ? = inconclusive; / = no result shown. The call rests on the fitted dose curve; in most records, active means well fitted curve in the direction sought with a large enough effect; inconclusive means small, poorly fitted or top-dose-only effect, or another doubt; inactive means no such curve, though single readings can be large; an effect the other way counts as inactive or inconclusive. Potency means the concentration at half of the fitted maximal effect.

SMILES | Rab9 promoter act | FLuc modulator | ELG1 genotox | NPC1 promoter act | Luc counter | SMN2 splice up
Cc1cccc(NC(=O)CN2CCCCCC2)c1 | 1% | 6% | 2% | -6% | / | /
CSc1ccc(CNC(=O)Cn2c(-c3cccs3)cc3cc(F)ccc32)cc1 | / | -2% | / | / | / | /
CCc1ccc(CN2CCc3nc(Nc4ccc5c(c4)OCCO5)ncc3C2)cc1 | / | -18% | / | / | / | /
Cc1ccccc1-n1nc(CO)c(C(=O)NCc2cccs2)n1 | / | -9% | / | / | / | -28%
Cc1cccc(Cn2cc(SCC(=O)Nc3nccs3)c3ccccc32)c1 | ? | -13% | 4.1µM* | ? | 2% | 9%
COc1ccccc1N1CCN(c2csc3ccccc3c2=O)CC1 | / | 11µM* | / | / | / | /
Cc1cccc(Nc2nnc(SCC(=O)NCc3cccs3)s2)c1C | -3% | -17% | -1% | -4% | 0% | 8%
CCCCC(=O)Nc1nc2ccc(C(=O)OC)cc2s1 | 2.2µM* | ? | ? | ? | -2% | ?
CC(=O)N1CC=CC1(CC(C)C)C(=O)NCC1CC1 (stereo unspecified) | / | / | / | / | -1% | ?
Cn1c(Cl)c(C(=O)Nc2ccccc2)c2ccccc21 | 2% | 15µM* | 3% | ? | -8% | -4%
COc1ccc2oc(=O)c(/C(C)=N/Nc3ccccc3)cc2c1 | -7% | 24µM* | -1% | -1% | 1% | -26%
COC(=O)c1c(NC(=O)C2CC2)sc(C(=O)Nc2ccccc2)c1C | ? | ? | 11% | ? | -2% | 1.1µM*
Cc1ccc(NC(=O)c2ccc(COc3ccccc3)o2)nc1 | 15% | ? | ? | 18% | / | /
COC(=O)c1sccc1NC(=O)c1cccc(OC)c1 | 0% | ? | 1% | 10% | -3% | 0%
CCc1ccc(NC(=O)C(=O)c2ccccc2NC(C)=O)cc1 | 2.8µM* | ? | ? | 1.6µM* | / | /
COc1ccc(-c2cn3cccnc3n2)cc1Br | 12% | 19µM* | ? | 12% | -3% | ?
CCOC(=O)c1c(C)nc2c(C)cccn12 | -6% | 2% | 7% | 0% | -3% | -58%
CC(O)CSc1nc2c(c(=O)[nH]c(=O)n2C)n1Cc1ccccc1Cl (stereo unspecified) | -2% | 0% | 12% | 3% | / | /
Cc1nc(C)c(-c2ccc(SCc3ccccc3F)nn2)s1 | ? | 11µM* | ? | ? | / | /
Cc1ccc(SCc2cn3cc(Cl)ccc3n2)cc1 | ? | 13µM* | 21% | ? | / | /
CSc1nc2ccc(NC(=O)C3=NNC(=O)CC3)cc2s1 | 22% | ? | 10% | 19% | -1% | 19%
O=C(N/N=C/c1ccc(N2CCOCC2)s1)c1ccc(NS(=O)(=O)c2cccs2)cc1 | 12% | 27µM* | 1% | 9% | / | /
COc1cc(CN2CCN(C(=O)c3ccc(-c4ccccc4)cc3)CC2)cc(OC)c1OC | 12% | 21µM* | ? | 6% | -2% | /
COC(=O)CNC(=O)COC(=O)/C=C/c1ccc2ccccc2n1 | -2% | ? | 7% | 1% | -1% | 3%
COC(=O)C(C(=O)OC)[C@@H]1O[C@@]23COC=C[C@]2(C)[C@H]3c2ccccc21 | / | / | / | / | 0% | -4%
Cc1nccn1CCCNC(=O)C1CCC(=O)N(Cc2ccccc2F)C1 (stereo unspecified) | 3% | 2% | 1% | -1% | / | /
O=C1C(=Cc2cccn2-c2ccc(O)cc2)C(=O)c2ccccc21 | 0% | 3.4µM* | 1% | -1% | -3% | 5%
COc1cc(OC)cc(C(=O)Nc2ccc(C(=O)Nc3ccccc3OC)cc2)c1 | / | / | -11% | / | / | /
CCC(=O)Nc1ccc2c(c1)C(=O)c1ccccc1C2=O | 1.3µM* | 3.8µM* | ? | 1.6µM* | -2% | 11µM*
O=C1/C(=C\c2ccc3ccccc3c2)CCCc2ccccc21 | 22% | 2.1µM* | 9.2µM* | -2% | -20% | -51%
